Hit rate of the full screen: of about 340,000 compounds, about 5,100 (1.5%) were called active.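 How the source made its calls: active means mean Tm shift, scaled 0 neutral to 100 positive control, at about 1.3% or above, every replicate too (limit read from the data); inconclusive means no clear call, values can overlap the other calls; inactive means the rest.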 Many of the other results were omitted from the sample, so actives are more common in it than they were.

For the assay, the target named is Fibroblast growth factor 22 (Homo sapiens) (UniProt Q9HCT0). Put plainly: FGF22 ligand-induced thermal stabilization – biophysical, thermal shift, single point, FGF22 synaptogenesis inhibitor project, primary screen (AID 651658). The note with it: recombinant FGF22 thermal shift, SYPRO orange fluorescence; at 9.99 µM; active compounds read high; percent of sucrose octasulfate shift, DMSO zero.
Chain of Fibroblast growth factor 22 (Homo sapiens) (Q9HCT0 whole entry, looked up): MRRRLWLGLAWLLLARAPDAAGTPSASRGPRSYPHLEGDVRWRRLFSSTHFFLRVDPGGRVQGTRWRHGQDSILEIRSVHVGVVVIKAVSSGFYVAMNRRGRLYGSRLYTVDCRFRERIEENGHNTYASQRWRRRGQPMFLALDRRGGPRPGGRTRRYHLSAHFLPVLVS
Take `O=C1CC(c2ccccc2)C(=O)N2C(=O)CC(c3ccccc3)C(=O)N12` (configuration not stated): the activity (Tm shift, normalised) was -0.169% (inactive). Then `O=C(C[C@@H]1C=C[C@H](NC(=O)CN2CCOCC2)[C@@H](CO)O1)NC1CCC1`, with 0.045% (inactive); and `CCC1([N+](=O)[O-])COC(c2ccc(C)cc2)OC1` (configuration not stated), with 43.3% (active); and `C[C@@H]1CN([C@H](C)CO)S(=O)(=O)c2ccc(-c3ccccc3)cc2O[C@@H]1CN(C)C(=O)CC1CC1`, with -0.061% (inactive).

Regarding `COC(=O)C[C@@H]1CC[C@@H]2[C@H](COc3ccc(NC(=O)c4cccc(F)c4)cc3C(=O)N2C)O1`, the activity (Tm shift, normalised) is -0.235% (inactive). As to `C[C@H]1CN([C@@H](C)CO)S(=O)(=O)c2ccc(C#Cc3cccnc3)cc2O[C@H]1CN(C)C(=O)CN(C)C`, the activity (Tm shift, normalised) was -0.747% (inactive). In the case of `O=C(O)CSCC(=O)Nc1ccc(C(F)(F)F)cc1`, the activity (Tm shift, normalised) is 43% (active).

Consider `COC(=O)C1=CN(c2ccc(F)c(F)c2)C=C(C(=O)OC)C1c1ccc([N+](=O)[O-])cc1`, for which the activity (Tm shift, normalised) was 0.128% (inactive). Take `Cn1cccc1/C=C1\SC(=O)N(CC(=O)Nc2ccc(F)cc2)C1=O`: the activity (Tm shift, normalised) was 43% (active). Then `CC(C)CC#Cc1cnc2c(c1)C(=O)N([C@@H](C)CO)C[C@H](C)[C@@H](CN(C)C(=O)c1cccc(F)c1)O2`, with -0.381% (inactive). The same measure for `C/C=C/c1ccc([C@@H]2[C@H](CO)N(CC3CCOCC3)C23CN(S(=O)(=O)CC)C3)cc1`: -0.282% (inactive); for `Cc1cc(C)cc(NC(=O)CN2C(=O)c3ccccc3C2=O)c1`: -0.094% (inactive). Turning to `Cc1nnc(SC(C(=O)c2ccccc2)c2ccccc2)[nH]c1=O` (configuration not stated), the activity (Tm shift, normalised) is 0.339% (inactive). The same measure for `COCC(=O)N(C)C[C@H]1Oc2cc(C#C[C@@H](C)O)ccc2S(=O)(=O)N([C@@H](C)CO)C[C@@H]1C`: 0.023% (inactive); for `O=C(C[C@H]1CC[C@@H]2[C@H](COC[C@@H](O)CN2Cc2cccc(-c3ccncc3)c2)O1)N1CCOCC1`: 0.256% (inactive). With `CC=Cc1ccc2n(c1=O)C[C@H]1[C@H](CO)[C@@H](C(=O)NCc3ccncc3)N(Cc3cncnc3)[C@@H]21` (mixture of isomers), the activity (Tm shift, normalised) is -0.145% (inactive). On to `Cc1nn(Cc2ccccc2)c(C)c1C(=O)NCCN1C(=O)S/C(=C\c2ccc(F)cc2)C1=O`, for which the activity (Tm shift, normalised) is 0.11% (inactive).

For the compound `CN1CCN(/N=C/c2ccc(C#N)cc2)CC1`, the activity (Tm shift, normalised) is 0.346% (inactive). Regarding `COc1ccc2c3c(n(C)c2c1)[C@@H](CO)N(Cc1ccncc1)CC31CN(C(=O)C2CCC2)C1`, the activity (Tm shift, normalised) was -0.256% (inactive).

Consider `O=C(Oc1ccc(C(=S)N2CCOCC2)cc1)c1ccc(F)cc1`, for which the activity (Tm shift, normalised) was -0.154% (inactive). On to `COc1cccc(NC(=O)Nc2ccc(F)cc2)c1`, for which the activity (Tm shift, normalised) was 45.2% (active). The same measure for `c1ccc2cc3[nH]c(CN4CCCCC4)nc3cc2c1`: -0.01% (inactive). With `O=C(CSc1ccc(-c2ccccc2)nn1)NCC1CCCO1` (configuration not stated), the activity (Tm shift, normalised) was -0.177% (inactive). With `CSc1ccc(CN(C)CC(=O)NCc2ccc(F)cc2)cc1`, the activity (Tm shift, normalised) was 0.292% (inactive). Then `O=C(CSc1nn(-c2ccc(F)cc2)c(=S)s1)NC1CCS(=O)(=O)C1` (configuration not stated), with 0.458% (inactive). The same measure for `O=C1C[C@@](C(=O)NCC(F)(F)F)(c2ccc([N+](=O)[O-])cc2)[C@@H](c2ccc(CO)cc2I)N1C1CCCCC1`: 0.18% (inactive). Then `O=C(N[C@H]1CC[C@@H](CCNS(=O)(=O)c2ccc(F)cc2)O[C@@H]1CO)c1ccccn1`, with 0.123% (inactive); and `CC(C)=CCc1ccc(O)c(=O)cc1C(C)C`, with 43.3% (active); and `O=C(O)c1cccc(S(=O)(=O)Nc2ccc(O)cc2Sc2nc3ccccc3s2)c1`, with 15.9% (active). Regarding `CO[C@H](CN(C)C(=O)c1ccc2c(c1)OCO2)[C@H](C)CN([C@@H](C)CO)S(=O)(=O)c1ccc(Cl)cc1`, the activity (Tm shift, normalised) was 0.025% (inactive).

Take `CCCCN1CC(N2CCN(Cc3cccc(C)c3)CC2)CS1(=O)=O` (configuration not stated): the activity (Tm shift, normalised) was 1.92% (active).

As to `CC(=O)Nc1ccc(S(=O)(=O)N(CCc2ccccc2)CC(=O)N/N=C/c2ccc(C(=O)O)cc2)cc1`, the activity (Tm shift, normalised) is 1.76% (active). Turning to `COCC(=O)N1CC[C@H]2[C@H](CO)Nc3ccc(-c4ccc(C(=O)N(C)C)cc4)cc3[C@H]21`, the activity (Tm shift, normalised) is -0.374% (inactive). Then `Cc1oc(-c2ccccc2F)nc1CS(=O)CC(=O)NCCN1CCCCC1C` (configuration not stated), with -0.146% (inactive); and `COc1ccccc1C(=O)c1ccccc1C(=O)c1ccccc1`, with 43.7% (active); and `Oc1ccc(-c2nncn2-c2ccccc2)cc1`, with 43.1% (active). On to `O=C(C[C@H]1C(=O)N(c2ccc(F)c(F)c2)C[C@@H]1Cc1ccccc1)Nc1ccccc1`, for which the activity (Tm shift, normalised) is -0.246% (inactive).

Take `O=C(CC(=O)N/N=C\c1ccc(F)cc1)NCCc1ccccc1`: the activity (Tm shift, normalised) is 0.292% (inactive). The same measure for `CNC[C@H]1Oc2ccc(NC(=O)C3CCCCC3)cc2C(=O)N([C@H](C)CO)C[C@@H]1C`: -0.27% (inactive); for `CN(C)CC(=O)N1CCCCN2[C@@H](CO)[C@H](c3ccc(-c4cccnc4)cc3)[C@@H]2C1`: 0.193% (inactive). In the case of `CCCNC(=O)N1CCC2(CC1)CN(C(=O)CN1CCOCC1)[C@H](CO)c1[nH]c3cc(OC)ccc3c12`, the activity (Tm shift, normalised) was -0.015% (inactive).

`C[C@@H]1CCCCO[C@@H](CN(C)Cc2ccc(C(=O)O)cc2)[C@@H](C)CN([C@@H](C)CO)C(=O)c2cc(NC(=O)Nc3ccc(C(F)(F)F)cc3)ccc2O1`: the activity (Tm shift, normalised) is 10.4% (active). Then `C[C@H](CO)N1C[C@H](C)[C@H](CN(C)S(=O)(=O)c2cccs2)Oc2c(NC(=O)Nc3ccc4c(c3)OCO4)cccc2C1=O`, with -0.125% (inactive). Consider `O=C(OCC(=O)N1CCN(C(=O)c2ccco2)CC1)c1ccc(Cl)c(Cl)c1`, for which the activity (Tm shift, normalised) was -0.203% (inactive). The same measure for `COc1ccc(C(=O)CCc2ccccc2O)c(OC)c1`: -0.131% (inactive); for `CSc1ccc(/C=N/NC(=O)c2cccc(Cl)c2)cc1`: 0.743% (inactive). The same measure for `O=C(COc1ccc(Cl)cc1)NCc1nnc(SCC(=O)NCC2CCCO2)o1` (configuration not stated): 42.9% (active); for `C[C@H](CO)N1C[C@H](C)[C@H](CN(C)S(=O)(=O)c2ccccc2C#N)OCc2cn(nn2)CCCC1=O`: -0.183% (inactive). The same measure for `CC(C)NC(=O)N1C[C@@H]2[C@H](c3ccccc31)[C@H](CO)N2C(=O)c1ccccn1`: 16.8% (active); for `COc1ccc(-c2cc(C(=O)NC(Cc3c[nH]c4ccccc34)C(=O)O)c(C)o2)cc1OC` (configuration not stated): 1.25% (inactive).

Regarding `COc1ccc(NC(=O)Nc2ccc3c(c2)[C@@H]2C[C@@H](CC(=O)NCc4ccncc4)O[C@@H](CO)[C@@H]2O3)cc1`, the activity (Tm shift, normalised) is -0.189% (inactive). Then `NS(=O)(=O)c1ccccc1NC(=O)c1c(O)c2ccccc2[nH]c1=O`, with 0.089% (inactive); and `COc1ccc(S(=O)(=O)N(CC(=O)N/N=C/c2ccc(C(=O)O)cc2)Cc2ccccc2)cc1OC`, with -0.204% (inactive); and `O=c1ccnc(Nc2ccc(Cl)cc2)[nH]1`, with 0.494% (inactive). Then `O=C(c1cccnc1)N1CC2(C1)[C@@H](c1ccccc1)[C@H](CO)N2C(=O)C1CCC1`, with -0.239% (inactive); and `O=C(C[C@H]1C=C[C@H](NC(=O)Nc2cc(F)ccc2F)[C@H](CO)O1)Nc1ccccc1`, with 0.041% (inactive). In the case of `COc1cc(/C=C(\C#N)c2nc3ccccc3[nH]2)ccc1O`, the activity (Tm shift, normalised) is 2.24% (active). Then `CC(C)N1C(=O)[C@@]2(Cc3ccccc31)c1ccccc1C(=O)N(C1CCCCC1)[C@H]2c1ccc(CO)cc1`, with -0.066% (inactive). `O=C(C[C@@H]1CC[C@@H]2[C@H](COC[C@H](O)CN2C(=O)C2CC2)O1)NCc1ccncc1`: the activity (Tm shift, normalised) is 0.141% (inactive).

Turning to `Cc1ccc(S(=O)(=O)N(C)C[C@@H]2Oc3ccc(NC(=O)C4CCCCC4)cc3CC(=O)N([C@@H](C)CO)C[C@H]2C)cc1`, the activity (Tm shift, normalised) is -0.112% (inactive). For the compound `Cc1ccc(S(=O)(=O)N(C)C[C@@H]2OCCCC[C@@H](C)Oc3ccc(NS(=O)(=O)c4ccc(F)cc4)cc3C(=O)N([C@H](C)CO)C[C@H]2C)cc1`, the activity (Tm shift, normalised) is -0.311% (inactive).

In the case of `O=C(C[C@@H]1CC[C@@H]2[C@H](COC[C@H](O)CN2S(=O)(=O)c2ccccc2F)O1)NCc1ccccc1F`, the activity (Tm shift, normalised) was -0.237% (inactive). On to `CC(C)NC(=O)Nc1ccc2c(c1)C(=O)N([C@H](C)CO)C[C@H](C)[C@@H](CN(C)Cc1ccc3c(c1)OCO3)OCCCC[C@H](C)O2`, for which the activity (Tm shift, normalised) was -0.249% (inactive). Turning to `Cc1nn(-c2ccccc2)c(Cl)c1/C=C/C(=O)c1ccc(O)cc1`, the activity (Tm shift, normalised) was -0.458% (inactive).

Turning to `O=C(CSc1nnc(-c2ccncc2)o1)NCc1ccc(Cl)cc1`, the activity (Tm shift, normalised) is 43.9% (active). Then `COCC(=O)Nc1ccc2c(c1)OC[C@H](C)N(Cc1ccccc1)C[C@H](C)[C@@H](OC)CN(C)C2=O`, with -0.276% (inactive); and `C[C@@H]1CN([C@@H](C)CO)S(=O)(=O)c2ccc(C#CC3(O)CCCC3)cc2O[C@H]1CN(C)C(=O)c1ccncc1`, with -0.043% (inactive).

The values are drawn from PubChem BioAssay AID651658 (Broad Institute, 2012).
